PubChem BioAssay AID2025 (NMMLSC, 2009)
Among all 330,000 compounds or so, about 980 (0.3%) were called active. The sample holds actives, similar compounds and a random draw of the others, so the mix is not that of the screen.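 How the source made its calls: active means percent response vs DMSO below 50%; inconclusive means fewer than 70 events counted for the yeast strain; inactive means the rest.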

Experiment: compounds altering RPL19A-GFP fluorescence, TOR branch – cell-based, S. cerevisiae, multiplex flow cytometry, MLPCN, primary screen (AID 2025);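 further: median channel GFP fluorescence of the barcoded RPL19A-GFP strain; ratio of sample median GFP to plate DMSO average so 100% = DMSO; lower means less RPL19A-GFP as with rapamycin TOR inhibition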
Conditions: S. cerevisiae RPL19A-GFP strain, 3 h, at 10 µM, hits give low values

Percent response vs DMSO, active:
Cc1ccc(C23CC4CC(CC(C(=O)NCC(=O)O)(C4)C2)C3)cc1 30% [may fluoresce violet]
O=C(NCc1ccccc1Cl)C1CCN(S(=O)(=O)c2cccc3nonc23)CC1 49% [may fluoresce violet]
O=C(O)c1cc(S(=O)(=O)NC2CCCc3ccccc32)ccc1O (configuration not stated) 34.1% [may fluoresce violet]
Cc1ccc(CNC(=O)CCS(=O)(=O)c2ccc3c(c2)CC(C)N3C(=O)C2CC2)o1 (configuration not stated) 17.4% [may fluoresce violet]
COC(=O)c1cc(C(=O)OCC(=O)Nc2cc(C)on2)cc([N+](=O)[O-])c1 41.7% [may fluoresce violet]
Cc1cccc(NC(=O)c2cccc(C(=O)Nc3cccc(C)c3C)n2)c1C 49.4% [may fluoresce violet]
COc1ccc(CCNc2cc(N3CCN(C(=O)c4ccccc4OC)CC3)ccc2[N+](=O)[O-])cc1OC 19.6% [may fluoresce violet]
CCCS(=O)(=O)Nc1ccc(-c2cn3c(n2)SCC3)cc1 40.4% [may fluoresce violet]
COc1ccc(CN2CC(C(=O)NCCc3ccc(Cl)cc3)CC2=O)cc1 (configuration not stated) 32.5% [may fluoresce violet]
O=c1c2c(nc3nc[nH]n13)CCC2 19.2% [may fluoresce violet]
CCc1ccc(OCC2c3cc(OC)c(OC)cc3CCN2C(C)=O)cc1 (configuration not stated) 42.9% [may fluoresce violet]
CCOC(=O)c1c(CN2CCOCC2)n(-c2ccccc2)c2ccc(O)cc12 14.2% [may fluoresce violet]
O=C(NNS(=O)(=O)Cc1ccccc1)c1ccc([N+](=O)[O-])cc1 44.4% [may fluoresce violet]
COc1ccc(/C(C)=N/NC(=O)c2ccc3nc[nH]c3c2)cc1 22.1% [may fluoresce violet]
COc1ccc(-n2nnnc2SCc2nc(N)nc(N3CCOCC3)n2)cc1 48.8% [may fluoresce violet]
NCCCCCC(=O)N/N=C/c1ccc2nccnc2c1 48% [may fluoresce violet]
O=C(CS(=O)(=O)c1cn(Cc2cccc(F)c2)c2ccccc12)N1CCCCC1 43% [may fluoresce violet]
Cc1ccccc1S(=O)(=O)Cc1ccc(C(=O)NCCN2CCCCC2C)o1 (configuration not stated) 34.3% [may fluoresce violet]
CC(=O)OC(C(=O)NCCc1ccccc1)c1cccnc1 (configuration not stated) 47.6% [may fluoresce violet]

Percent response vs DMSO, inactive:
COc1cc(OC)c(C(=O)OCC(=O)N2CC(=O)Nc3ccccc32)cc1OC 93.3%
COc1ccccc1CN1CCN(Cc2cc(OC)c(OC)cc2OC)CC1 106%
COc1ccc(S(=O)(=O)N2CCOC2CNC(=O)C(=O)NCc2ccncc2)cc1C (configuration not stated) 99.3%
N#Cc1ccc(C(=O)Nc2nc(-c3cccs3)c(C(=O)C(F)(F)F)s2)cc1 97.5%
CCOc1ccc(C(C(=O)NC2CCCC2)N(C(=O)c2snc(C(N)=O)c2N)C2CCCC2)cc1 (configuration not stated) 95.8%
Cc1cc(OCC(=O)Nc2c(C)n(C)n(-c3ccccc3)c2=O)ccc1[N+](=O)[O-] 97.2%
CCCC(=O)N(CCc1ccccc1)Cc1nc2ccccc2c(=O)[nH]1 90.4%
O=C(NCc1ccccn1)c1ccc2nc(-c3ccco3)c(-c3ccco3)nc2c1 99.4%
Cc1cccn2c(=O)c3cc(C(=O)NCC4CCCO4)c(=N)n(Cc4ccc(F)cc4)c3nc12 (configuration not stated) 97.2%
COc1cc(C2C3=C(CCCC3=O)OC3=C2C(=O)CCC3)ccc1OCC(=O)Nc1ccccc1 110%
Cc1cc2c(cc1C)N(Cc1ccccc1)C1=NCCCN12 101%
CC(=O)c1c(C)c[nH]c1C 101%
CCCOc1ccc(/C=N/NC(=O)C2CC2)c(OCCC)c1 101%
C=CC[C@H](CC(=O)N(CCO)Cc1ccccc1)C(=O)N[C@@H](COC(=O)[C@@H](CC=C)Cc1ccc(F)cc1)Cc1ccccc1 96%
O=C(CCNC(=O)c1ccc(Br)cc1)NCCCc1ccccc1 101%
CCc1ccccc1S(=O)(=O)Cc1ccc(C(=O)NCCc2ccccc2)o1 96.8%
Cc1ccc(NC(=O)CCOc2ccccc2)cc1S(=O)(=O)Nc1ccccc1Cl 102%
COc1ccc(CSc2nnnn2-c2ccc(C(=O)O)cc2)cc1 99.4%
O=C(COc1ccccc1)Nc1cc2c3c(c1)CC(=O)N3CCC2 101%
O=C(COc1cc2oc(=O)c3c(c2cc1Cl)CCC3)NCCCN1CCOCC1 112%
C=CCOC(=O)C1=C(C)OC(N)=C(C#N)C1c1ccc(F)cc1 (configuration not stated) 91.2%
Cc1noc(C)c1-c1ccc2ncnc(NC(C)c3ccco3)c2c1 (configuration not stated) 99.4%
CN1CCN(C2Cc3ccc(Cl)cc3Sc3ccc(F)cc32)CC1 (configuration not stated) 100%
O=C1CSC(=S)N1c1ccc(Cl)c(Cl)c1 109%
COc1ccc2[nH]c(=O)c(C3c4cc(OC)c(OC)cc4CCN3C(=O)c3ccco3)cc2c1 (configuration not stated) 103%
CCCS(=O)(=O)N1CCCC(C(=O)NCCN2CCCCC2C)C1 (configuration not stated) 104%
COc1ccc(-c2nc3ccccc3n2CCC(C)C)cc1OC 98.3%
CC(C)(C)NC(=O)C(c1ccc(Cl)cc1)N(CCO)C(=O)c1snc(C(N)=O)c1N (configuration not stated) 99.5%
O=C(c1cc(S(=O)(=O)N2CCOCC2)ccc1Cl)N1CCOCC1 112%
CCOc1cc(N2CCOCC2)c(OCC)cc1NC(=O)c1cc(C)nc2ccccc12 101%
Cc1nc2ccccc2c(=O)n1NC(=O)c1ccccc1 100%
CC1(C)CC2CC(C)(CN2c2ncnc3ccc(Br)cc23)C1 (configuration not stated) 105%
O=C(CN1CCN(S(=O)(=O)c2ccc(Br)cc2)CC1)Nc1ccccc1C(=O)c1ccccc1 100%
CC(CN1CCOCC1)OC(=O)c1ccc(C(C)(C)C)cc1 (configuration not stated) 105%
CCCc1noc2c1/C(=N\O)CCC2 98.8%
CCC(c1nnnn1Cc1ccco1)N(CCc1ccccc1)Cc1cc2cccc(C)c2[nH]c1=O (configuration not stated) 100%
COc1ccccc1-n1nnnc1S(=O)(=O)Cc1ccc(Cl)cc1 102%
O=C1N(c2ccc(Cl)cc2)C(c2ccc(Cl)cc2)N2CCCN12 (configuration not stated) 95.4%
O=C1CC(=O)Nc2cc(S(=O)(=O)N3CCN(c4cccc(C(F)(F)F)c4)CC3)ccc2N1 97.6%
Cc1ccc(NC(=S)N(CCCN2CCCC2)Cc2cccn2Cc2ccc(Cl)cc2)cc1 99.4%
O=C(CNC(=O)c1ccc(Cl)cc1Cl)NCC(=O)Nc1ccccc1N1CCOCC1 100%
CCC(=O)N1c2ccc(S(=O)(=O)CCC(=O)N3CCN(c4ccccc4)CC3)cc2CC1C (configuration not stated) 105%
CCCN1CCN(C(=O)CCCNC(=O)c2ccc(Cl)cc2)CC1 98.3%
CSc1nc2nc3c(c(=O)n2[nH]1)CCC3 89.8%
COc1cc(C(C(=O)NC2CCCC2)N(C(=O)c2ccco2)c2ccccc2C(C)=O)cc(OC)c1OC (configuration not stated) 108%
Cc1cc(NC(=O)CSc2nccn2-c2ccc([N+](=O)[O-])cc2)no1 98.9%
Cc1ccc(SCCSc2ncccn2)cc1 109%
O=C1COc2ccc(S(=O)(=O)NCCc3ccc(Cl)cc3)cc2N1 103%
COc1ccc(C(=O)Nc2ncc3c(n2)-c2ccccc2CC3)cc1 97.8%
Cc1c(C(=O)Nc2cccc(-c3nnc4n3CCCCC4)c2)oc2ccccc12 111%
O=C(c1cc2ccccc2o1)N1CCN(c2cccc(C(F)(F)F)c2)CC1 98.3%
CC(C)(C)OC(=O)c1c(N)n(CCCN2CCCC2=O)c2nc3ccccc3nc12 90%
Nc1nc(SCc2cccc(Br)c2)n[nH]1 99.2%
COc1ccc(C2=Nn3c(nnc3-c3ccccc3OC)SC2)cc1OC1CCCC1 92.8%
O=C(Nc1ccc(Cl)cc1)Nc1nnc(/C=C/c2ccccc2)s1 97.4%
Cc1ccc(N2CCN(S(=O)(=O)c3ccc(F)cc3)CC2)c(C)c1 94.2%
CCCCc1c(O)nc2n(c1=O)CCS2 93.4%
Cc1cc(NC(=O)CCC(=O)N(CC(=O)NC2CCCC2)c2ccc(F)cc2)no1 100%
COc1cc(NC(=O)c2ccc(-c3csc(C)n3)cc2)c(OC)cc1Cl 102%
Cn1ccsc1=NC(=O)c1cc(S(=O)(=O)N2CCOCC2)ccc1Cl 101%
O=P(c1cccs1)(c1cccs1)c1cccs1 98.8%
O=C(Cc1c(F)cccc1Cl)Nc1ccc(-n2cnnn2)cc1 94.7%
C=C1CCN([C@@H](Cc2ccccc2)C(=O)N2CCOCC2)S(=O)(=O)c2ccccc21 102%
CC(=O)Nc1ccc(NC(=O)CS(=O)(=O)c2cn(CC(=O)N3CCCCC3)c3ccccc23)cc1 97.7%
Cc1ccccc1S(=O)(=O)N1[C@@H](c2cccc(Cl)c2)C(C(=O)O)=CC[C@H]1c1ccc(Cl)cc1 99.8%
CCOc1ccc(S(=O)(=O)N2CCC(c3ccccc3)CC2)cc1C(=O)O 99.8%
O=C(c1ccncc1)c1ccc([N+](=O)[O-])cc1 98.9%
O=C(CCc1ccc(S(=O)(=O)N2CCOCC2)cc1)NN=C1CCCCCCC1 101%
